# Assays:
# Assay in all cases: PBM binding z-score (relative to random genomic background probes); higher = stronger binding; sequences stand for … in GC…GCGATTGACAGCGTAGAATGAAGG
# [1] = system: RARb homodimer (NR concentration 270 nM)
# In short: (§1)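 Each nuclear receptor dimer, without ligand, was incubated for 1 h on custom Agilent 4×180K protein-binding microarrays. Binding was detected with antibodies against each partner (one per run), and scanned fluorescence was regression-normalized. The binding z-scores are referenced to random human genomic background probes.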
# [2] = system: RARg:RXRa (NR concentration 270 nM, RXRa partner concentration 90 nM)
# In short: as §1
# [3] = system: RARg homodimer (NR concentration 270 nM)
# In short: as §1
# [4] = system: RXRa DBDmut IVT, anti-RXR (DBD mutation: RXRa K156A/R161A, NR concentration 90 nM)
# In short: as §1
# [5] = system: RXRa homodimer (NR concentration 180 nM)
# In short: as §1
# [6] = system: THRa:RXRa (NR concentration 90 nM, RXRa partner concentration 90 nM)
# In short: as §1
# [7] = system: THRa homodimer (NR concentration 90 nM)
# In short: as §1
# [8] = system: VDR homodimer (NR concentration 270 nM)
# In short: as §1
Sequence,PBM binding z-score [1],PBM binding z-score [2],PBM binding z-score [3],PBM binding z-score [4],PBM binding z-score [5],PBM binding z-score [6],PBM binding z-score [7],PBM binding z-score [8]
CCTAGTTGGTTAGGAGGTCACACACCGGATATGA,3.78,4.04,3.53,0.861,3.97,3.42,2.5,3.06
GCGACTGGGGCAAAGCAGGTTACCATGAGGTTGG,1.2,0.634,0.674,-0.402,0.455,2.99,-0.00664,-0.385
TCATATAGGTAAATGCTAGGTGAGAGTCCGATCT,0.0117,0.257,0.032,1.03,0.42,0.935,-0.108,0.216
CATCAAAGTTCAACTAAGGTAACGTAAAGCACGC,4.32,5.94,6.82,4.67,5.76,5.1,2.29,4.37
CCATACAGGTGAGAAGGTAACTCAGCCTCGATTA,0.666,0.662,0.72,0.319,0.539,0.148,0.348,-0.195
TCTAGCAGGCCAGAGGGTCACTAAAGAGGTACGG,2.52,2.5,2.05,-0.16,2.02,1.39,-0.413,0.287
TTTTGTAGATCAATAGAGGTTAAGAAAGTGCGCT,1.27,0.945,0.869,-0.0202,1.52,2.28,-0.0563,0.777
CGTCCAAGTTCAAGGTAACGTAACAGAAAGCAGC,2.23,2.83,3.21,4.37,2.15,2.6,1.66,3.39
ATCTGTAGGTAAGACTCAGTTCAGTGAAGAACGC,0.419,0.15,-0.0533,0.0968,0.114,0.687,0.0437,0.939
CCTACTGGGCCATCTGGTCATTGATATCAACGTT,0.54,0.0182,0.419,-0.267,-0.224,-0.171,0.0962,-0.0886
TCATATAGGTAAGCAGGTGAAAGTCCGTAAGTTA,0.479,0.2,-0.071,0.903,0.347,0.462,0.196,-0.0581
GGTACAGGGTCAAGGCCAGAGTACGCGTATTGAT,3.76,5.41,5.03,1.78,5.91,3.58,1.26,2.94
TGAATGAGGTTAAAGACCAGGGAACGTGGCGTCG,0.539,1.91,0.92,0.895,2.95,2.14,0.297,0.179
CCTACTGGGCCAAAATGGTCATTGATGCCGATAA,0.177,0.104,0.0823,-0.811,-0.05,-0.37,-0.637,-0.747
CCTACGGGGCCATCAGGTCATTGATATCAACGTT,3.1,3.1,2.83,0.971,2.02,3.6,2.97,2.45
AGTCAAAGTCCACTAGGTAACGTAAGATTCAGCT,0.615,0.39,0.85,0.801,-0.0426,0.284,0.284,-0.159
CGTCCAAGGTCATAGGAGGTCCGTGAAGACAGAT,3.8,5.84,5.85,3.86,6.02,4.51,2.24,3.33
ATATGTAGGTTACATCCGGGTCATTAAGGCTATG,3.03,3.68,2.19,1.31,3.15,3.75,2.8,2.89
TCGAATAGGTTACCAATGGGGCATTCAGCTTTCT,1.21,2.11,0.782,1.09,1.39,0.655,-0.381,-0.151
CCTACTGGGCCATCATGTCATTGATATCAACGTT,0.671,0.216,0.415,-0.152,-0.104,0.045,0.122,-0.253
ATCTCTAGGTAACCAAGTTCAGTGTATGCCGAAC,1.47,0.771,0.637,0.982,0.429,1.48,0.867,2.85
TCTGCTAGATCAGTTGGTCAGCTAACGAGCTGCC,-0.799,-0.667,-0.644,-0.256,-0.419,-1.77,-1.48,-1.49
ACAATGAGGTTATTAAGATCAGGGAATTGCGGTC,1.27,1.45,1.33,2.17,1.83,2.23,1.09,1.61
CGTCCAAGGTCAAAGGAGGTCAGTGAAGACAGAT,5.57,6.67,7.08,3.52,6.32,5.42,2.98,4.01
AGAATGAGGTAATTAAGATCAGGGAATTGCGGTC,-0.177,0.105,0.0569,-0.166,0.198,1.34,0.328,-0.255
CTACCAAGGTGAACAAGGACGTTGATTACTATTC,0.951,0.848,1.13,0.601,0.715,2.43,1.36,0.537
CAAACTAGGTCACGAAAGGTGAAAGTCGAATGAC,4.73,5.68,6.37,1.59,5.25,4.82,1.92,0.591
CAAACTAGGTCACCGGAAGGTCAAAGTGCGCATG,5.82,8.58,7.66,2.19,6.73,4.72,3.05,3.53

# Source: the supplement of paper PMC6555819
